Test [1] can be described thus: NCI Yeast Anticancer Drug Screen. Data for the rad50 strain (AID 155).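 Also: 0% = growth of vehicle-only cultures of the same strain.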 The conditions noted are these: S. cerevisiae rad50 strain growth inhibition, active compounds read high. The gist of the method: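 Readout: growth inhibition relative to vehicle-treated cultures. Compound exposure was carried out in a genetically defined yeast strain deficient in DNA damage repair.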

A short description of test [2]: NCI Yeast Anticancer Drug Screen. Data for the mec2-1 strain (AID 157). The conditions noted are these: S. cerevisiae mec2-1 strain, active compounds read high. The gist of the method: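 Test agents were screened against the mec2-1 yeast strain, with defined DNA repair or cell cycle alteration. Growth was scored as inhibition against vehicle-only controls.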
Test [3] in a line: NCI Yeast Anticancer Drug Screen. Data for the sgs1 mgt1 strain (AID 161).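 Also: 0% = growth of cultures given vehicle only.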 The following applies: S. cerevisiae sgs1 mgt1 strain, active compounds read high. The gist of the method:
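Mutant yeast exposed to compound; growth scored against vehicle-only wells.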

Test [4] in a line: NCI Yeast Anticancer Drug Screen. Data for the cln2 rad14 strain (AID 165).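 Also: 0% = growth equal to vehicle treated cultures.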 The conditions noted are these: S. cerevisiae cln2 rad14 strain, active compounds read high. The gist of the method: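 Growth of compound-exposed yeast (cln2 rad14 genotype) measured and expressed as inhibition relative to vehicle.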
A short description of test [5]: NCI Yeast Anticancer Drug Screen. Data for the bub3 strain (AID 167). The conditions noted are these: S. cerevisiae bub3 mutant strain, active compounds read high. The gist of the method: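 Readout: yeast growth inhibition, expressed relative to vehicle-only wells. The test organism is a mutant strain from a panel with lesions in DNA repair or checkpoint genes.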
Test [6] can be described thus: NCI Yeast Anticancer Drug Screen. Data for the mlh1 rad18 strain (AID 175). The following applies: S. cerevisiae mlh1 rad18 strain growth inhibition, active compounds read high. The gist of the method: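 In this whole-cell yeast screen, a strain with altered DNA damage repair is challenged with compound, and its growth is measured against matched vehicle-treated controls.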

The mark [7] stands for this setting: at 5.0 µM (retest, dose inferred, filed as 0.5).
Setting [8] is: at 50.0 µM (retest, dose inferred, filed as 5.0).

Compounds without any hit were thinned out: in the full panel of roughly 79,000, 15% have a hit. A number with no mark means an inactive call. Active and inactive are the calls of the source. Rule as the data show it: active = growth inhibition above about 70%; inactive = the rest.

For `BrCN(CBr)c1ccc2c(c1)Cc1cc(Br)ccc1-2`, the growth inhibition in test [1] (setting [7]) was 4%; in test [1] (setting [8]) it was -4%; in test [1] (at 50.0 µM), 70.4% (active); in test [2] (setting [7]), -3%; in test [2] (setting [8]), -4%; in test [2] (at 50.0 µM), 28.4%. For the same compound, the growth inhibition was 1% in test [3] (setting [7]); 1% in test [3] (setting [8]); 64.8% in test [3] (at 50.0 µM); 7% in test [4] (setting [7]); 11% in test [4] (setting [8]); -1.35% in test [4] (at 50.0 µM). Moreover, the growth inhibition in test [5] (setting [7]) was 1%; in test [5] (setting [8]), -2%; in test [5] (at 50.0 µM), 25.8%; in test [6] (setting [7]), 3%; in test [6] (setting [8]) it was -7%; in test [6] (at 50.0 µM) it was 74.3% (active).

Regarding `Cc1c(-c2ccccc2)sc(/N=C/c2cc(Br)cc(Br)c2O)c1C#N`, the growth inhibition is -17% in test [1] (setting [7]); 63% in test [1] (setting [8]); 5.9% in test [1] (at 50.0 µM); 10% in test [2] (setting [7]); 34% in test [2] (setting [8]); 25.3% in test [2] (at 50.0 µM). Moreover, the growth inhibition in test [3] (setting [7]) is 15%; in test [3] (setting [8]) it was 84% (active); in test [3] (at 50.0 µM), 29%; in test [4] (setting [7]), 11%; in test [4] (setting [8]) it was 12%; in test [4] (at 50.0 µM), 10.8%. Also, the growth inhibition in test [5] (setting [7]) was 5%; in test [5] (setting [8]) it was 75% (active); in test [5] (at 50.0 µM), 19.2%; in test [6] (setting [7]) it was 10%; in test [6] (setting [8]) it was 60%; in test [6] (at 50.0 µM), 62.9%.

As for `Oc1ccc2oc3ccccc3c2c1`, the growth inhibition in test [1] (setting [7]) was 9%; in test [1] (setting [8]) it was 94% (active); in test [1] (at 50.0 µM) it was 94.5% (active); in test [2] (setting [7]), 0%; in test [2] (setting [8]), 87% (active); in test [2] (at 50.0 µM), 76% (active). Besides, the growth inhibition in test [3] (setting [7]) was 0%; in test [3] (setting [8]), 82% (active); in test [3] (at 50.0 µM), 84.3% (active); in test [4] (setting [7]) it was -3%; in test [4] (setting [8]) it was 46%; in test [4] (at 50.0 µM), 75.5% (active). The growth inhibition in test [5] (setting [7]) is 0%; in test [5] (setting [8]) it was 92% (active); in test [5] (at 50.0 µM), 88.4% (active); in test [6] (setting [7]) it was 3%; in test [6] (setting [8]), 94% (active); in test [6] (at 50.0 µM) it was 94.5% (active).

Take `O=[N+]([O-])c1cccc(Cl)c1C(Nc1nncs1)Nc1nncs1`: the growth inhibition in test [1] (setting [7]) was 7%; in test [1] (setting [8]) it was 60%; in test [1] (at 50.0 µM), 55.5%; in test [2] (setting [7]), 7%; in test [2] (setting [8]) it was 41%; in test [2] (at 50.0 µM), 27.7%. For the same compound, the growth inhibition in test [3] (setting [7]) was 10%; in test [3] (setting [8]) it was 67%; in test [3] (at 50.0 µM), 73.9% (active); in test [4] (setting [7]), -1%; in test [4] (setting [8]), 20%; in test [4] (at 50.0 µM), 26.6%. Further, the growth inhibition in test [5] (setting [7]) was -2%; in test [5] (setting [8]) it was 22%; in test [5] (at 50.0 µM), 33.8%; in test [6] (setting [7]), 3%; in test [6] (setting [8]) it was 82% (active); in test [6] (at 50.0 µM) it was 68.3%.

Take `CC(C)(C)CCCC(C(=O)O)c1ccccc1` (configuration not stated): the growth inhibition in test [1] (setting [7]) is 0%; in test [1] (setting [8]), 50%; in test [1] (at 50.0 µM) it was 82.6% (active); in test [2] (setting [7]), -10%; in test [2] (setting [8]), 54%; in test [2] (at 50.0 µM), 75.8% (active). Further, the growth inhibition in test [3] (setting [7]) was -2%; in test [3] (setting [8]), 31%; in test [3] (at 50.0 µM), 63%; in test [4] (setting [7]), -10%; in test [4] (setting [8]), 60%; in test [4] (at 50.0 µM) it was 76.8% (active). Moreover, the growth inhibition in test [5] (setting [7]) is -7%; in test [5] (setting [8]) it was 57%; in test [5] (at 50.0 µM), 55.1%; in test [6] (setting [7]), -7%; in test [6] (setting [8]), 49%; in test [6] (at 50.0 µM), 85.1% (active).

`CC(Cc1ccccc1)N1C(=O)C=CC1=O` (configuration not stated): the growth inhibition is 45% in test [1] (setting [7]); 98% (active) in test [1] (setting [8]); 91.8% (active) in test [1] (at 50.0 µM); 92% (active) in test [2] (setting [7]); 99% (active) in test [2] (setting [8]); 93.5% (active) in test [2] (at 50.0 µM). Further, the growth inhibition in test [3] (setting [7]) was 20%; in test [3] (setting [8]), 50%; in test [3] (at 50.0 µM), 93.8% (active); in test [4] (setting [7]), 77% (active); in test [4] (setting [8]), 98% (active); in test [4] (at 50.0 µM) it was 91.5% (active). Also, the growth inhibition in test [5] (setting [7]) is 76% (active); in test [5] (setting [8]), 99% (active); in test [5] (at 50.0 µM), 92.2% (active); in test [6] (setting [7]), 47%; in test [6] (setting [8]) it was 98% (active); in test [6] (at 50.0 µM), 91.8% (active).

`CCCCNc1ncc(OCC)c(NCCCC)n1`: the growth inhibition in test [1] (setting [7]) is 1%; in test [1] (setting [8]), -1%; in test [1] (at 50.0 µM) it was 73.5% (active); in test [2] (setting [7]), 4%; in test [2] (setting [8]) it was -44%; in test [2] (at 50.0 µM) it was 88.9% (active). The growth inhibition was 0% in test [3] (setting [7]); 4% in test [3] (setting [8]); 92.5% (active) in test [3] (at 50.0 µM); -2% in test [4] (setting [7]); 4% in test [4] (setting [8]); 42.6% in test [4] (at 50.0 µM). Also, the growth inhibition is 39% in test [5] (setting [7]); 23% in test [5] (setting [8]); 94.9% (active) in test [5] (at 50.0 µM); 0% in test [6] (setting [7]); 1% in test [6] (setting [8]); 77.7% (active) in test [6] (at 50.0 µM).

Take `Nc1ccc(C(=O)N/C(=C\c2ccc3c(c2)OCO3)c2nc3ccccc3s2)cc1`: the growth inhibition in test [1] (setting [7]) is 23%; in test [1] (setting [8]), 99% (active); in test [1] (at 50.0 µM), 97.2% (active); in test [2] (setting [7]) it was -2%; in test [2] (setting [8]) it was 99% (active); in test [2] (at 50.0 µM) it was 98.5% (active). Besides, the growth inhibition was 54% in test [3] (setting [7]); 99% (active) in test [3] (setting [8]); 98.2% (active) in test [3] (at 50.0 µM); 15% in test [4] (setting [7]); 98% (active) in test [4] (setting [8]); 96.3% (active) in test [4] (at 50.0 µM). Also, the growth inhibition in test [5] (setting [7]) is 32%; in test [5] (setting [8]) it was 98% (active); in test [5] (at 50.0 µM) it was 97.4% (active); in test [6] (setting [7]), 30%; in test [6] (setting [8]), 98% (active); in test [6] (at 50.0 µM), 98.4% (active).

As for `O=C(Nc1ccc(Cl)cc1)OCC1C2C=CC(C2)C1CO` (configuration not stated), the growth inhibition is 6% in test [1] (setting [7]); 95% (active) in test [1] (setting [8]); 86.8% (active) in test [1] (at 50.0 µM); -1% in test [2] (setting [7]); 97% (active) in test [2] (setting [8]); 75.7% (active) in test [2] (at 50.0 µM). Further, the growth inhibition in test [3] (setting [7]) is 2%; in test [3] (setting [8]) it was 97% (active); in test [3] (at 50.0 µM) it was 98.4% (active); in test [4] (setting [7]) it was 2%; in test [4] (setting [8]), 89% (active); in test [4] (at 50.0 µM), 66.5%. Moreover, the growth inhibition is -3% in test [5] (setting [7]); 92% (active) in test [5] (setting [8]); 92.9% (active) in test [5] (at 50.0 µM); 5% in test [6] (setting [7]); 97% (active) in test [6] (setting [8]); 77.8% (active) in test [6] (at 50.0 µM).

(Values after PubChem BioAssay (NCI).)
